The values below come from PubChem BioAssay (NCATS).

Results filed as inconclusive are left out. Calls of active or inactive are those of the source. Calls come from the whole dose curve; as a rule, active = well fitted inhibition curve with a large enough effect; inconclusive = small, poorly fitted or top-dose-only effect; inactive = flat fitted curve, though single readings scatter.

Common to all, as to test: qHTS profiling for inhibitors of Plasmodium falciparum proliferation (AID 504749); note: nearly all actives have a fitted effect of over 60% in size
Holding throughout (settings): P. falciparum in erythrocytes, SYBR Green DNA, 72 h; series mostly up to 28.7 µM

In one test the test system is AA1029. A digest of the protocol:
(§1)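 Three-day growth assay of blood-stage parasites in erythrocytes (0.3% parasitemia, 2.5% hematocrit) at 37 C, 5% CO2, quantified by SYBR Green DNA staining after overnight detergent lysis.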

A further test has as its system AS120. A digest of the protocol: as §1
The subject of a further test is C2A. A digest of the protocol:
as §1

For a further test, the system named is CP201. In a few lines:
as §1

In a further test the test system is CP203. A digest of the protocol: as §1
The subject of the next test is CP237. A digest of the protocol:
as §1

For the next test, the system named is CP250. In a few lines: as §1
The next test has as its system CP256. A digest of the protocol: as §1
The next test relates to CP268. A digest of the protocol:
as §1

In the next test the test system is CP305. A digest of the protocol: as §1
A further test concerns CP315. A digest of the protocol:
as §1

The test system of a further test is CP325. A digest of the protocol: as §1
A further test concerns DIV30. A digest of the protocol: as §1
The next test has as its system HB3. In a few lines: as §1
The test system of a further test is JCK. In a few lines:
as §1

A further test relates to N140. A digest of the protocol:
as §1

The subject of the next test is P94_40. A digest of the protocol:
as §1

In another test the test system is PAD. A digest of the protocol: as §1
For the next test, the system named is SC27B. A digest of the protocol:
as §1

For another test, the system named is TAB113. In a few lines:
as §1
Potency is the fitted concentration of half-maximal effect.

For `C=NC(C(=O)NC1C(=O)N2C1SC(C)(C)C2C(=O)O)c1ccccc1` (stereo not drawn), the Potency result in the test on AA1029, with AS120, in the test with C2A, with CP201, with CP203 and with CP237 was “inactive” in each case. Moreover, the Potency entry in the test on CP250, with CP256, in the test on CP268, with CP305, in the test on CP315 and with CP325 was “inactive” throughout. Also, the Potency result in the test with DIV30, with HB3, in the test with JCK, in the test on N140, with P94_40 and with PAD was “inactive” throughout. Besides, the Potency entry with SC27B and in the test with TAB113 was “inactive” throughout.

Consider `CCCCCCCCCCCCCCCC(=O)OC[C@H](O)[C@H]1OC[C@@H](O)[C@@H]1O`, for which the Potency result with AA1029, in the test on AS120, in the test with C2A, with CP201, in the test with CP203 and with CP237 was “inactive” in each case. The Potency result in the test with CP250, in the test on CP256, in the test on CP268, in the test with CP305, with CP315 and with CP325 was “inactive” each time. The Potency result in the test on DIV30, in the test on HB3, with JCK, in the test with N140, in the test on P94_40 and in the test on PAD was “inactive” in each case. Besides, the Potency entry with SC27B and in the test on TAB113 was “inactive” in each case.

Take `C=CC1CN2CCC1CC2[C@@H](O)c1ccnc2ccc(OC)cc12` (stereo partly drawn): the Potency is 282 nM (active) in the test on AA1029; 398 nM (active) in the test on AS120; 891 nM (active) with C2A; 1070 nM (active) with CP201; 426 nM (active) with CP203; 891 nM (active) with CP237. Besides, the Potency in the test on CP250 is 891 nM (active); with CP256 it was 891 nM (active); in the test with CP268 it was 536 nM (active); in the test with CP305, 478 nM (active); in the test on CP315 it was 953 nM (active); in the test on CP325 it was 478 nM (active). Also, the Potency is 338 nM (active) in the test on DIV30; 158 nM (active) with HB3; 2000 nM (active) in the test on JCK; 316 nM (active) in the test on N140; 251 nM (active) with P94_40; 251 nM (active) in the test with PAD. Moreover, the Potency was 891 nM (active) with SC27B and 355 nM (active) in the test with TAB113.

For `NC(=O)C1CC2(NC(=O)NC2=O)c2cc(F)ccc2O1` (stereo not drawn), the Potency result in the test on AA1029, in the test on AS120, with C2A, with CP201, with CP203 and in the test on CP237 was “inactive” throughout. The Potency entry in the test on CP250, in the test on CP256, in the test on CP268, in the test with CP305, in the test on CP315 and with CP325 was “inactive” throughout. Moreover, the Potency entry in the test with DIV30, with HB3, in the test with JCK, in the test on N140, in the test with P94_40 and in the test on PAD was “inactive” in each case. The Potency entry in the test on SC27B and in the test on TAB113 was “inactive” throughout.

For the compound `CCCCC(=O)OCC(=O)[C@]1(O)Cc2c(O)c3c(c(O)c2[C@H](OC2CC(NC(=O)C(F)(F)F)C(O)C(C)O2)C1)C(=O)c1c(OC)cccc1C3=O` (stereo partly drawn), the Potency with AA1029 was 2000 nM (active); with AS120, 2000 nM (active); with C2A, 2000 nM (active); in the test on CP201 it was 4780 nM (active); in the test on CP203, 1690 nM (active); in the test on CP237, 1580 nM (active). In addition, the Potency was 2510 nM (active) in the test with CP250; 2000 nM (active) in the test with CP256; 5360 nM (active) with CP268; 4780 nM (active) with CP305; 1690 nM (active) in the test on CP315; 3380 nM (active) in the test with CP325. For the same compound, the Potency was 1900 nM (active) in the test on DIV30; 2510 nM (active) with HB3; 2000 nM (active) in the test on N140; 2000 nM (active) in the test on P94_40; 2240 nM (active) with PAD; 2510 nM (active) in the test with SC27B. Moreover, the Potency with TAB113 was 2510 nM (active).

`CC[C@@]1(O)C[C@H](O[C@H]2C[C@@H](N(C)C)[C@@H](O[C@H]3C[C@@H](O)[C@@H](O[C@H]4CCC(=O)[C@@H](C)O4)[C@@H](C)O3)[C@@H](C)O2)c2c(cc3c(c2O)C(=O)c2c(O)cccc2C3=O)[C@H]1C(=O)OC`: the Potency in the test on AA1029 was 199 nM (active); with AS120 it was 100 nM (active); in the test on C2A it was 178 nM (active); with CP201 it was 1510 nM (active); in the test with CP203, 849 nM (active); in the test with CP237, 35.5 nM (active). Also, the Potency in the test with CP250 is 251 nM (active); in the test with CP256 it was 282 nM (active); with CP268, 953 nM (active); in the test with CP305 it was 601 nM (active); in the test on CP315, 1350 nM (active); with CP325, 849 nM (active). Further, the Potency was 953 nM (active) with DIV30; 141 nM (active) with HB3; 126 nM (active) in the test with JCK; 178 nM (active) with N140; 158 nM (active) in the test with P94_40; 178 nM (active) in the test on PAD. Moreover, the Potency in the test on SC27B is 316 nM (active); with TAB113, 199 nM (active).

With `CC1OC(OCC2OC(Oc3c(-c4ccc(OCCO)c(OCCO)c4)oc4cc(OCCO)cc(O)c4c3=O)C(O)C(O)C2O)[C@@H](O)C(O)C1O` (stereo partly drawn), the Potency entry with AA1029, in the test on AS120, in the test on C2A, in the test on CP201, in the test with CP203 and in the test with CP237 was “inactive” in each case. The Potency result in the test on CP250, with CP256, with CP268, in the test with CP305, in the test on CP315 and in the test on CP325 was “inactive” each time. Besides, the Potency result in the test with DIV30, in the test with HB3, in the test with JCK, in the test on N140, with P94_40 and with PAD was “inactive” each time. Further, the Potency entry in the test with SC27B and with TAB113 was “inactive” each time.

In the case of `CN1[C@@H]2CC[C@@H]1CC(OC(=O)[C@H](CO)c1ccccc1)C2` (stereo partly drawn), the Potency result in the test on AA1029, with AS120, in the test with C2A, in the test with CP201, in the test on CP203 and with CP237 was “inactive” throughout. Besides, the Potency entry with CP250, with CP256, with CP268, in the test with CP305, with CP315 and in the test with CP325 was “inactive” each time. Further, the Potency entry with DIV30, with HB3, with N140, in the test on P94_40, in the test on PAD and with SC27B was “inactive” each time. In the test with JCK, the Potency is 15800 nM (active).

For `CC(=O)NC[C@@H]1CN(c2ccc(N3CCOCC3)c(F)c2)C(=O)O1`, the Potency result in the test with AA1029, in the test with AS120, with C2A, in the test with CP201, in the test with CP203 and in the test with CP237 was “inactive” in each case. Further, the Potency result in the test with CP250, with CP256, in the test with CP268, with CP305, in the test on CP315 and in the test on CP325 was “inactive” each time. Further, the Potency entry in the test on DIV30, in the test with HB3, with JCK, with N140, in the test with P94_40 and with PAD was “inactive” throughout. Also, the Potency entry in the test on SC27B and in the test with TAB113 was “inactive” throughout.

Consider `CC(CCC(=O)O)C1CCC2C3C(=O)C[C@@H]4CC(=O)CC[C@@]4(C)C3CC(=O)[C@]12C` (stereo partly drawn), for which the Potency result in the test with AA1029, in the test with AS120, in the test on C2A, with CP201, in the test with CP203 and in the test with CP237 was “inactive” each time. The Potency entry with CP250, in the test with CP256, with CP268, with CP305, in the test on CP315 and with CP325 was “inactive” each time. For the same compound, the Potency entry in the test on DIV30, in the test with HB3, in the test with JCK, in the test with N140, in the test on P94_40 and in the test on PAD was “inactive” throughout. Also, the Potency result with SC27B and with TAB113 was “inactive” throughout.

`OC[C@@H]1O[C@](CO)(O[C@H]2O[C@H](CO)[C@@H](O)[C@H](O)[C@H]2O)[C@H](O)[C@H]1O`: the Potency result with AA1029, in the test on AS120, in the test with C2A, with CP201, with CP203 and in the test with CP237 was “inactive” in each case. For the same compound, the Potency entry with CP250, with CP256, with CP268, in the test on CP305, with CP315 and in the test with CP325 was “inactive” each time. The Potency entry in the test with DIV30, with HB3, with JCK, with N140, in the test on P94_40 and with PAD was “inactive” each time. Moreover, the Potency result with SC27B and with TAB113 was “inactive” each time.
